Assay results from PubChem BioAssay AID1159580 (chemical genetic matrix, 2015).
Where “and” joins values, the source holds several entries; their conditions need not be identical. Equal values may be shown once. About 2,000 (36%) of roughly 5,500 compounds were called active. Another 18% or so got no clear call; they are omitted. Rule as the data show it: active = normalized growth mostly below about 0.91 (no sharp cut-off); inconclusive = no clear call, values can overlap the other calls; inactive = mostly above about 0.92. The list shows a part of the results.

Experiment: chemical genetic growth profiling, strain panel (AID 1159580);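 also: tested at 20 µM; growth read once vehicle control cultures reached saturation at 30 °C; 1 = growth at the plate median or of vehicle wells; lower values mean less growth of the strain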
Conditions: growth OD

Measured: normalized growth

COCCOC(=O)C1=C(C)NC(C)=C(C(=O)OC(C)C)C1c1cccc([N+](=O)[O-])c1 (stereo unspecified)
inactive: S. cerevisiae deletion strains, locus YJR075W, strain HOC1, hits give low values 1.01 | S. cerevisiae deletion strains, locus YKL009W, strain mrt4, hits give low values 0.967 | S. cerevisiae deletion strains, locus YKL068W, hits give low values 1 | S. cerevisiae deletion strains, locus YKL085W, strain MDH1 (second series), hits give low values 0.986 | S. cerevisiae deletion strains, locus YKL085W, strain MDH1, hits give low values 0.986 | S. cerevisiae deletion strains, locus YKL160W, strain elf1, hits give low values 1.02 | S. cerevisiae deletion strains, locus YKL190W, strain CNB1, hits give low values 0.997 | S. cerevisiae deletion strains, locus YKR001C, strain vps1, hits give low values 1.01 | S. cerevisiae deletion strains, locus YKR026C, strain gcn3, hits give low values 1.01 | S. cerevisiae deletion strains, locus YKR091W, strain srl3, hits give low values 0.995 | S. cerevisiae deletion strains, locus YLL001W, strain dnm1, hits give low values 1.01 | S. cerevisiae deletion strains, locus YLL026W, hits give low values 1 | S. cerevisiae deletion strains, locus YLL041C, strain sdh2, hits give low values 1.01 | S. cerevisiae deletion strains, locus YLR027C, strain aat2, hits give low values 1 | S. cerevisiae deletion strains, locus YLR039C, strain RIC1, hits give low values 1.02 | S. cerevisiae deletion strains, locus YLR058C, strain SHM2, hits give low values 1 | S. cerevisiae deletion strains, locus YLR102C, strain apc9, hits give low values 1.02 | S. cerevisiae deletion strains, locus YLR113W, strain HOG1, hits give low values 0.954 | S. cerevisiae deletion strains, locus YLR221C, strain rsa3, hits give low values 1 | S. cerevisiae deletion strains, locus YLR258W, strain gsy2, hits give low values 1.01 | S. cerevisiae deletion strains, locus YLR262C, strain YPT6 (second series), hits give low values 0.988 | S. cerevisiae deletion strains, locus YLR262C, strain YPT6, hits give low values 1.05 | S. cerevisiae deletion strains, locus YLR268W, strain sec22, hits give low values 0.993 | S. cerevisiae deletion strains, locus YLR320W, strain mms22, hits give low values 0.984 | S. cerevisiae deletion strains, locus YLR330W, strain CHS5, hits give low values 1.01 | S. cerevisiae deletion strains, locus YLR342W, strain FKS1 (second series), hits give low values 1.01 | S. cerevisiae deletion strains, locus YLR342W, strain FKS1, hits give low values 1.02 | S. cerevisiae deletion strains, locus YLR357W, strain rsc2, hits give low values 1.02 | S. cerevisiae deletion strains, locus YLR370C, strain arc18, hits give low values 1 | S. cerevisiae deletion strains, locus YLR371W, strain rom2, hits give low values 1.01 | S. cerevisiae deletion strains, locus YLR384C, strain iki3, hits give low values 1.02 | S. cerevisiae deletion strains, locus YLR418C, strain cdc73, hits give low values 0.974 | S. cerevisiae deletion strains, locus YML016C, strain PPZ1, hits give low values 1 | S. cerevisiae deletion strains, locus YML032C, strain rad52, hits give low values 1.01 | S. cerevisiae deletion strains, locus YML120C, strain ndi1, hits give low values 1.03 | S. cerevisiae deletion strains, locus YML124C, strain tub3, hits give low values 1.01 | S. cerevisiae deletion strains, locus YMR058W, strain fet3, hits give low values 1.02 | S. cerevisiae deletion strains, locus YMR078C, strain ctf18, hits give low values 1.02 | S. cerevisiae deletion strains, locus YMR125W, strain sto1, hits give low values 1.06 | S. cerevisiae deletion strains, locus YMR129W, hits give low values 1.01 | S. cerevisiae deletion strains, locus YMR205C, strain PFK2, hits give low values 0.979 | S. cerevisiae deletion strains, locus YMR223W, strain ubp8, hits give low values 1.01 | S. cerevisiae deletion strains, locus YMR231W, strain pep5, hits give low values 1.01 | S. cerevisiae deletion strains, locus YMR263W, strain SAP30, hits give low values 1 and 1.01 | S. cerevisiae deletion strains, locus YMR307W, strain GAS1, hits give low values 1.02 and 1.01 | S. cerevisiae deletion strains, locus YNL067W, strain RPL9B, hits give low values 0.997 | S. cerevisiae deletion strains, locus YNL071W, strain lat1, hits give low values 0.998 | S. cerevisiae deletion strains, locus YNL128W, strain TEP1, hits give low values 1.01 | S. cerevisiae deletion strains, locus YNL153C, strain GIM3, hits give low values 1 | S. cerevisiae deletion strains, locus YNL175C, strain NOP13, hits give low values 0.962 | S. cerevisiae deletion strains, locus YNL183C, strain NPR1, hits give low values 0.93 | S. cerevisiae deletion strains, locus YNL197C, strain WHI3, hits give low values 0.99 | S. cerevisiae deletion strains, locus YNL209W, strain ssb2, hits give low values 1 | S. cerevisiae deletion strains, locus YNL224C, strain SQS1, hits give low values 1.01 | S. cerevisiae deletion strains, locus YNL233W, strain BNI4, hits give low values 1 | S. cerevisiae deletion strains, locus YNL248C, strain rpa49, hits give low values 1.03 | S. cerevisiae deletion strains, locus YNL250W, strain rad50, hits give low values 1.02 | S. cerevisiae deletion strains, locus YNL271C, strain bni1, hits give low values 1.01 | S. cerevisiae deletion strains, locus YNL298W, strain CLA4, hits give low values 1 | S. cerevisiae deletion strains, locus YNL307C, strain MCK1, hits give low values 1.01 | S. cerevisiae deletion strains, locus YNL322C, strain KRE1 (second series), hits give low values 1 | S. cerevisiae deletion strains, locus YNL322C, strain KRE1, hits give low values 1.01 | S. cerevisiae deletion strains, locus YNR049C, strain mso1, hits give low values 0.993 | S. cerevisiae deletion strains, locus YNR052C, strain pop2, hits give low values 1.01 | S. cerevisiae deletion strains, locus YOL006C, strain TOP1, hits give low values 1.01 | S. cerevisiae deletion strains, locus YOL012C, strain htz1 1.04 | S. cerevisiae deletion strains, locus YOL147C, strain pex11, hits give low values 1.01 | S. cerevisiae deletion strains, locus YOR001W, strain rrp6, hits give low values 1 | S. cerevisiae deletion strains, locus YOR061W, strain CKA2, hits give low values 0.999 | S. cerevisiae deletion strains, locus YOR069W, strain VPS5, hits give low values 1.01 | S. cerevisiae deletion strains, locus YOR070C, strain gyp1, hits give low values 1.02 | S. cerevisiae deletion strains, locus YOR080W, strain dia2, hits give low values 1.01 | S. cerevisiae deletion strains, locus YOR083W, strain WHI5 (second series), hits give low values 0.986 | S. cerevisiae deletion strains, locus YOR083W, strain WHI5, hits give low values 0.974 | S. cerevisiae deletion strains, locus YOR106W, strain vam3, hits give low values 1 | S. cerevisiae deletion strains, locus YOR136W, strain idh2, hits give low values 1.01 | S. cerevisiae deletion strains, locus YOR144C, strain elg1, hits give low values 1.01 | S. cerevisiae deletion strains, locus YOR184W, strain ser1, hits give low values 1.01 | S. cerevisiae deletion strains, locus YOR231W, strain MKK1, hits give low values 0.935 | S. cerevisiae deletion strains, locus YOR265W, strain rbl2, hits give low values 0.999 | S. cerevisiae deletion strains, locus YOR270C, strain vph1, hits give low values 0.92 | S. cerevisiae deletion strains, locus YOR290C, strain snf2, hits give low values 1.03 | S. cerevisiae deletion strains, locus YOR316C, strain cot1, hits give low values 1.01 | S. cerevisiae deletion strains, locus YPL051W, strain arl3, hits give low values 1.01 | S. cerevisiae deletion strains, locus YPL055C, strain LGE1, hits give low values 1 and 1.02 | S. cerevisiae deletion strains, locus YPL078C, strain atp4, hits give low values 1.03 | S. cerevisiae deletion strains, locus YPL106C, strain sse1, hits give low values 1.08 | S. cerevisiae deletion strains, locus YPL240C, strain hsp82, hits give low values 1.02 | S. cerevisiae deletion strains, locus YPL241C, strain CIN2, hits give low values 0.985 | S. cerevisiae deletion strains, locus YPL256C, strain CLN2, hits give low values 0.955 | S. cerevisiae deletion strains, locus YPR119W, strain clb2, hits give low values 1.01 | S. cerevisiae deletion strains, locus YPR141C, strain kar3, hits give low values 1.02 | S. cerevisiae deletion strains, locus YPR163C, strain tif3, hits give low values 1.01 | S. cerevisiae deletion strains, locus YPR167C, strain met16, hits give low values 1.01 | S. cerevisiae deletion strains, strain wtn01, hits give low values 1 | S. cerevisiae strains, strain wild type, hits give low values 1
